An excerpt weighted towards active compounds, which were near 2.2% of everything screened.
LGR2 antag – blocks bursicon-induced cAMP signaling via Drosophila LGR2. HEK293 LGR2, CRE-luciferase, bursicon-stimulated, 4 h. hit rate 0.35% among 380,000. inhibition, % at 9.99 µM. AID 720647;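 active means drop in luminescence signal, shown as inhibition above about 50% in the replicate tests, limit read from the data, passing the limit was not always enough; inconclusive means probably only some replicates passing the limit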;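 further: agonist challenge used bursicon conditioned medium at about half maximal strength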
TROY NFkB inh – blocks TROY-dependent signaling in reporter cells; Q293 LMP1-TROYcd NF-kB luciferase reporter, 4 h; inhibition, % at 10 µM; hit rate 0.98% among 360,000;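 active means compounds whose plate-normalised and pattern-corrected inhibition of the luciferase reporter signal at the single screening dose is 50% or more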
HSP90 refold inh – blocks HSP90-mediated luciferase refolding in reticulocyte lysate. Rabbit reticulocyte lysate, luciferase refolding luminescence, 3 h. inhibition, % at 5.6 µM. hit rate 0.91% among 290,000. AID 1789;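 active means inhibition above the screen-wide mean plus 3 SD, computed separately per campaign, cut at about 16% in these data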;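 further: inhibitors lower the luminescence because luciferase stays unfolded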
TWEAK-Fn14 inh – inhibitors of TWEAK-Fn14 interaction signaling; hit rate 2% among 360,000; inhibition, % at 10 µM; AID 1159606; TWEAK-stimulated Fn14 reporter cells, luciferase luminescence, 8 h; in the data active means inhibition above about 50%
HSP90 confirm – HSP90 inhibition, confirmation assay | shares compounds with HSP90 refold inh | rabbit reticulocyte lysate, luciferase refolding luminescence, 3 h | inhibition, % at 5.9 µM | hit rate 64% among 2,300; in the data active means inhibition above about 18%
luciferase ctr – counter-screen for HSP90 inhibitors: inhibitors of firefly luciferase; shares compounds with HSP90 refold inh; purified native firefly luciferase, luminescence; inhibition, % at 5.9 µM; hit rate 48% among 2,300; AID 1847;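 active means inhibition above the mean inhibition of all tested sample wells plus 3 SD, cut at about 10% in these data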
Target sequence (P08659 whole entry, looked up): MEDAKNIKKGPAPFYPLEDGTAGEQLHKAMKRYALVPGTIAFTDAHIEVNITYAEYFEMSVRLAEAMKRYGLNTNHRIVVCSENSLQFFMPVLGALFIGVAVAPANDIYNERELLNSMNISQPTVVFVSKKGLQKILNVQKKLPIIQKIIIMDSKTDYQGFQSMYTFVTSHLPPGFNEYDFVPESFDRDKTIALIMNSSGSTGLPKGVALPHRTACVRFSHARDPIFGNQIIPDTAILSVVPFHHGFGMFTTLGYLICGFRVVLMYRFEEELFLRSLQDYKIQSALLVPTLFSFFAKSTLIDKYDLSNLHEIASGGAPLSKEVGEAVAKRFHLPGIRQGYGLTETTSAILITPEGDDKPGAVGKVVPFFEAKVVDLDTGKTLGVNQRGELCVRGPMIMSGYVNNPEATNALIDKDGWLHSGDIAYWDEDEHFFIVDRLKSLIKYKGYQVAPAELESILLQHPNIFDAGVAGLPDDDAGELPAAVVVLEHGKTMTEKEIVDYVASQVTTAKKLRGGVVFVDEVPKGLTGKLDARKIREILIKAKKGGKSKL
Hits are given with their value; . = inactive; ? = inconclusive; / = no result given.

SMILES	LGR2 antag	TROY NFkB inh	HSP90 refold inh	TWEAK-Fn14 inh	HSP90 confirm	luciferase ctr
O=C(NC(=S)Nc1ccc(-c2ccc(CO)o2)cc1)c1cccs1	/	.	24	.	.	.
CC(C)(C)C(=O)Nc1ccc(-c2cc3cc(Cl)ccc3o2)cc1	/	61	40	58	24	12
NNC(=O)c1ccc2nc(-c3ccc(Br)cc3)cn2c1	.	.	.	.	/	/
COc1ccc(C/C(C)=N/NC(=S)Nc2ccccc2F)cc1	.	78.7	36.4	70.9	48.0	34.7
CN(CCNC(=O)c1cccc(N2CCCC2=O)c1)Cc1ccccc1	/	.	.	.	/	/
CCN(Cc1nc(-c2cccc(C)c2)no1)C(=O)c1ccco1	.	.	21	.	.	.
Nc1nnnn1/N=C/C=C/c1ccccc1	.	.	.	.	/	/
COc1ccc(NS(=O)(=O)c2ccc(N3CCOCC3)c(NC(=O)C(C)C)c2)cc1	.	.	.	.	/	/
C[C@H](CO)N1C[C@H](C)[C@@H](CN(C)C(=O)Nc2ccccc2)Oc2ncc(-c3ccccc3)cc2C1=O	.	/	/	/	/	/
NNC(=S)Nc1ccccc1Cl	.	.	45.3	.	26.7	.
CC1(C)Cc2nc3sc4c(SCC(=O)O)ncnc4c3cc2CO1	.	.	19	.	31	.
Cc1ccc(NC(=O)NCC2CC2(Cl)Cl)cc1 (stereo unspecified)	.	.	.	.	/	/
Cc1c(NC(=O)c2ccccc2NC(=O)c2ccccc2)cccc1C(=O)O	.	.	.	.	/	/
c1ccc(-c2noc(-c3ccncc3)n2)nc1	/	.	18	.	18	.
COc1ccc(C(=O)c2coc3ccc(O)c(CN4CCCCC4)c23)cc1	.	.	47	.	.	.
CCCc1cn(CC[C@@H]2CC[C@H](NC(=O)C3CCCCC3)[C@@H](CO)O2)nn1	.	/	/	/	/	/
O=C(CSc1nc2ccccc2c(=O)n1NC(=O)c1ccccc1)c1ccccc1	/	.	36	.	.	.
CC(=O)NC(c1ccccc1)c1cc(Cl)c2cccnc2c1O (stereo unspecified)	.	.	18	.	.	.
COC(=O)c1cc(C)nc2c1C(=O)C(=O)C=C2N1CCOCC1	59.7	.	44.7	103.2	91.1	.
O=C(c1ccccc1F)N1CC[C@@H]2[C@H]1c1cc(C#Cc3ccccc3F)ccc1N[C@@H]2CO	.	/	/	/	/	/
N/C(=N\OC(=O)c1cccc(Cl)c1)c1ccccn1	73	68	34	92	31	76
c1ccc(C2CSc3ccccc3N2)cc1 (stereo unspecified)	.	.	38	.	.	.
Cc1ccc(S(=O)(=O)N2C[C@H](O)COC[C@H]3O[C@H](CC(=O)NCc4ccc5c(c4)OCO5)CC[C@@H]32)cc1	.	/	/	/	/	/
Cc1cc(O)c(N)c(C)c1Cl	.	.	43	.	81	.
COc1ccc(C(=O)Nc2ccccc2C(=O)N/N=C/c2cccc3ccccc23)cc1	/	.	35	78	80	51
SMILES	LGR2 antag	TROY NFkB inh	HSP90 refold inh	TWEAK-Fn14 inh	HSP90 confirm	luciferase ctr
COc1ccc(NC(=O)N(C)C[C@H]2Oc3ccc(NS(=O)(=O)c4ccccc4)cc3CC(=O)N([C@@H](C)CO)C[C@H]2C)cc1	.	/	/	/	/	/
CC(=O)c1ccc2c(c1)Cc1cc(C(C)=O)ccc1-2	.	.	.	.	/	/
COc1ccc(CNCCC(c2ccc(F)cc2)c2ccc(OC)cc2)cc1 (stereo unspecified)	.	.	.	.	/	/
COC(=O)c1ccc2nc(-c3ccc4c(c3)OCO4)cn2c1	83	.	18	89	73	65
COc1ccc2c3c([nH]c2c1)[C@@H](CO)N(C(=O)NC(C)C)CC31CCN(Cc2ccc(F)cc2)CC1	.	/	/	/	/	/
COc1ccc2cc(-c3cc(C(=O)O)c4ccccc4n3)ccc2c1	/	.	28	75	64	38
COc1ccc(-c2csc3ncnc(N4CCN(c5ccccc5OC)CC4)c23)cc1	.	.	.	.	/	/
O=C(C1CCOCC1)N1C[C@@H]2[C@H](c3ccccc31)[C@@H](CO)N2C(=O)Nc1cccc(F)c1	.	/	/	/	/	/
CN1C(=O)c2cc(NC(=O)Nc3ccc(F)cc3)ccc2OC[C@H]2O[C@@H](CC(=O)NC3CCC3)CC[C@H]21	.	/	/	/	/	/
O=S(=O)(c1ccc(F)cc1)N1CCCCN2[C@H](CO)[C@H](c3ccc(-c4ccccc4)cc3)[C@@H]2C1	.	/	/	/	/	/
COc1ccc(NC(=O)N(C)C[C@H]2Oc3cc(-c4cccc(C(=O)N(C)C)c4)ccc3S(=O)(=O)N([C@@H](C)CO)C[C@H]2C)cc1	.	/	/	/	/	/
COC(=O)c1ccc(-c2nc(CN3CCCN(C(=O)c4ccco4)CC3)c(C)o2)cc1	.	.	25.2	.	.	.
C[C@@H]1CCCCO[C@@H](CN(C)C(=O)Nc2ccc(F)cc2)[C@H](C)CN([C@H](C)CO)C(=O)c2cc(NC(=O)Nc3ccc(F)cc3)ccc2O1	.	/	/	/	/	/
Cc1ccc(CSc2nc3ccncc3[nH]2)cc1	?	.	62.7	.	79.5	68.7
COc1cc(/C=C2\C(=O)N(CCC#N)N=C2C)c(Br)cc1OC(C)C	/	.	18	.	.	.
C(=N\Nc1nc2ccccc2[nH]1)/c1ccccn1	90	82	79	100	88	85
COc1cccc(S(=O)(=O)N2C[C@@H]3N[C@H](C2)C3c2ccc(-c3ccc(C(=O)N(C)C)cc3)cc2)c1 (stereo partly specified)	.	/	/	/	/	/
O=C1C(Nc2ccc(O)cc2)=C/C(=N/S(=O)(=O)c2cccs2)c2ccccc21	100	58	73	95	91	.
CC(C)(C)c1ccc(Cn2c(=O)cnc3ccccc32)cc1	60	81	22	92	53	34
COc1ccccc1NC(=O)COc1ccc(/C=N/NC(=O)CSCc2cc(C)cc(C)c2)cc1	.	.	.	.	/	/
Nc1cccc(-c2cc3ccccc3oc2=O)c1	.	67	44	60	35	.
COc1ccc2nc(Sc3c([N+](=O)[O-])nc(C)n3Cc3ccccc3)[nH]c2c1	/	/	.	/	/	/
Clc1cccc(Cc2c(-c3ccco3)nc3ccc(Br)cn23)c1	/	.	/	.	/	/
O=C(C[C@@H]1CC[C@@H](NC(=O)Cc2cccnc2)[C@@H](CO)O1)Nc1ccc(-c2ccccc2)cc1	.	/	/	/	/	/
COCC(=O)Nc1ccc2c(c1)OC[C@@H](C)N(CC1CC1)C[C@H](C)[C@@H](OC)CN(C)C2=O	.	/	/	/	/	/
SMILES	LGR2 antag	TROY NFkB inh	HSP90 refold inh	TWEAK-Fn14 inh	HSP90 confirm	luciferase ctr
O=C(Nc1nc2ccccc2s1)c1ccc(OCC2CCCO2)cc1 (stereo unspecified)	.	78	19	93	39	33
O=C(Nc1ccccc1Cl)NC1(C(=O)NCCCN2CCOCC2)CCCCC1	/	.	.	.	/	/
C[C@@H]1CN([C@@H](C)CO)C(=O)c2cc(C#C[C@@H](C)O)cnc2O[C@H]1CN(C)C(=O)Nc1ccc(F)cc1	.	/	/	/	/	/
CC(=O)[C@H]1CC[C@H]2[C@@H]3CC=C4C[C@@H](O)CC[C@]4(C)[C@H]3CC[C@]12C	.	.	/	.	/	/
COc1ccc(NC(=S)NC(=O)/C=C/c2cccs2)cc1	.	.	.	.	/	/
COc1ccccc1NC(=O)N[C@@H]1C=C[C@@H](CC(=O)N2CCC(Cc3ccccc3)CC2)O[C@H]1CO	.	/	/	/	/	/
